Source: PubChem BioAssay (NCI)
“And” between values parts separate entries of the source, which are not always exact repeats. Identical values can stand only once. Compounds without any hit were thinned out: in the full panel of roughly 83,000, 20% have a hit.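 96-well plates, one dose, 48 hours. Percent growth reported; active if below 10.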 The source made the active and inactive calls.

What follows are molecules tested on HL-60(TB) leukemia (assay: NCI-60 one-dose screen, 48 h (100 = growth as untreated, 0 = no growth, -100 = all killed)). Conditions: 10 µM unless noted.
With C=C(C)[C@@H]1CC[C@]2(C(=O)N=C=S)CC[C@]3(C)[C@H](CC[C@@H]4[C@@]5(C)CCC(=O)C(C)(C)[C@@H]5CC[C@]43C)[C@@H]12 the growth was -2.27% (active). In the case of Cc1nssc1=S, the growth was 106% (inactive). For Cc1cc(N2CCC(N3CCCC3)CC2)nc(/N=C(\N)Nc2ccc(Cl)c(Cl)c2)n1, the growth was 90.4% (inactive). For Cc1ccc(S(=O)(=O)Oc2ccc([N+](=O)[O-])cc2[N+](=O)[O-])cc1, the growth was 47.9% (inactive). With CCCCCCCCCCCCCCCCCCNC(=S)N/N=C/c1ccc(OC)c(OC)c1 the growth was 73.6% (inactive). O=CN1CCCCC1 was tested, and the growth was 97% (inactive). CNc1nnc2n(-c3ccccc3)c(=O)c3cnn(-c4ccccc4)c3n12 was tested, and the growth was 70.5% (inactive). With CS(=O)CC(=N\O)/C(CS(C)=O)=N\O (stereo not given) the growth was 101% (inactive). C=C1C(=O)O[C@H]2[C@H]1CC/C(COC(=O)NCCc1ccc(OC)cc1)=C\CC[C@@]1(C)O[C@@H]21 was tested, and the growth was -22% (active). With Cc1ccc(NC(=O)N[C@@H](Cc2cc(F)cc(F)c2)C(=O)N[C@@H]2C(=O)N3CCC[C@H]3C(=O)N3CCOC[C@H]3C(=O)N[C@@H](C)C(=O)N3C[C@H](C)C[C@H]3C(=O)O[C@H]2C)cc1 the growth was 14.5% (inactive). O=C(NCc1cccnc1)c1ccc([N+](=O)[O-])o1 was tested, and the growth was 9.68% (active). In the case of O=c1c(-c2nc3ccccc3[nH]2)cc2ccccc2n1Cc1cn(Cc2ccc(F)cc2)nn1, the growth was 0.035% (active). In the case of O=C(O)C1CSCN1 (stereo not given), the growth was 80.4% (inactive) and 83.9% (inactive). For CCCOc1cc2ccccc2cc1C(=O)Nc1nc(NC)c2c(ccc3nccc32)[nH]1, the growth was -55.2% (active). With COc1ccc2cc(-c3ccc(NC(C)=O)c(=O)o3)ccc2c1 the growth was 95.1% (inactive). In the case of Oc1ccc(/C=N/Nc2nnc(N/N=C/c3ccc(O)cc3O)c3ccccc23)c(O)c1, the growth was -62.2% (active). Nc1ccccc1Nc1ccccc1 was tested, and the growth was 23.5% (inactive) and 11.2% (inactive). With CCCCn1cnc2c(Sc3c([N+](=O)[O-])ncn3C)nc(N)nc21 the growth was 54.3% (inactive). In the case of CCCCN(CCCC)c1ccc(C(=O)O)cc1, the growth was 104% (inactive). In the case of O=C(NC1CCN(Cc2ccccc2)CC1)c1cc2nc(-c3ccc(Cl)s3)cc(C(F)(F)F)n2n1, the growth was 58.6% (inactive). For NS(=O)(=O)c1ccc(CCNC(=O)/C=C/c2ccc(Cl)cc2)cc1, the growth was 89.1% (inactive). In the case of Cc1ccc(-c2nc(/C=C3/C(=O)Nc4ccccc43)c3ccccn23)cc1, the growth was 113% (inactive). In the case of CCOC(=O)C(C#N)Cc1ccccc1 (stereo not given), the growth was 104% (inactive). CC1=C(CCC(C)N(C)Cc2ccc(OCCCN3CCCC3)cc2)C(C)(C)CCC1 (stereo not given) was tested, and the growth was 24.6% (inactive). N#CC1(Nc2ccc3c4c(cccc24)CC3)CCCCC1 was tested, and the growth was 72.2% (inactive). In the case of CCC(=O)N1C/C(=C/c2ccc(Cl)cc2)C(=O)/C(=C/c2ccc(Cl)cc2)C1, the growth was 4.88% (active). With N=c1c2ccccc2nc2n1CCCCC2 the growth was 130% (inactive). COc1ccc(/C=C(/C#N)n2nnc3cccc(F)c32)cc1 was tested, and the growth was -9.75% (active). In the case of O=C1C(=O)c2ccccc2C(O)=C1CCCc1ccc(C2CCCC2)cc1, the growth was 20.6% (inactive). In the case of O=C(c1ccccc1)C1CCC1, the growth was 88.2% (inactive). In the case of O=C1N/C(=N\c2nnc(-c3ccc(O)cc3)s2)S/C1=C\c1ccccc1O, the growth was 104% (inactive). For Nc1c(C(=O)Nc2ccccn2)sc2nc3c(cc12)CCCCCC3, the growth was -22.2% (active). With CCCCCCCOc1cccc(/C=C2\N=C3SCCCN3C2=O)c1 the growth was 65% (inactive). For Cc1cccc([N+](=O)[O-])c1Cl, the growth was 115% (inactive). With COc1cc(OCc2cccc(Br)c2C)cc(OC)c1C=O the growth was 92.6% (inactive). With COc1ccc(C(=O)c2ccc(OC)c(OC)c2OC)cc1 the growth was 22.3% (inactive) and -8.89% (active). COc1ccc(-c2cc(C(=O)N=Nc3c(O)[nH]c4ccccc34)no2)cc1 was tested, and the growth was 91.8% (inactive). In the case of COc1ccc(Cl)cc1NC(=O)c1cc2c([nH]1)-c1nc(NC(=O)C(C)(C)C)sc1CC2, the growth was 60.9% (inactive). Cc1nc2ncccc2nc1Nc1ccc(S(=O)(=O)Nc2cncs2)cc1 was tested, and the growth was 109% (inactive). For CN(C)CCOc1ccc(-c2nc3ccc(-c4nc5ccc(N6CCN(C)CC6)cc5[nH]4)cc3[nH]2)cc1, the growth was 72.1% (inactive).
